Test results reported in PubChem BioAssay AID2102 (Southern Research Specialized Biocontainment Screening …, 2009).
In all, about 1,100 compounds went through this assay and about 210 (19%) were called active. Only a sample is shown. Results with a measured potency or affinity are listed apart. Unmarked numbers belong to inactive results. The rule behind the calls is not given here.

Experiment: host cell cytotoxicity, dose response, cytotoxicity control for SV40 T antigen inhibitor project, selected hits (AID 2102);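 note: cells exposed to compounds for 72 hours; 100% = mean of untreated cell control wells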
Conditions: Host cell viability cytotoxicity counter-screen; series mostly up to 50 µM; viability: at the top concentration

Compound	viability
O=C(c1cccc(-c2ccc(O)cc2)c1)N1CCOCC1	106%
CC(=O)Nc1ccc(S(=O)(=O)Nc2nc3ccccc3nc2Nc2ccc(O)cc2)cc1	92%
CCOc1cc(/C=N\NC(=O)CC(=O)NCCc2ccccc2)ccc1O	93.8%
Cc1cc(=O)[nH]c(N/N=C/c2c[nH]c3ccccc23)n1	122%
CCn1cnc2cc(NCc3ccc(N(C)C)cc3)ccc21	107%
C/C(=N\NC(=O)CSc1nc2ccccc2o1)c1ccc(O)cc1	86.8%
Cc1cccc(N2NC(=O)/C(=C/c3ccc(-c4ccc(Cl)c(C(=O)O)c4)o3)C2=O)c1	104%
C=CCn1c(SCC(=O)c2ccc(O)c(O)c2)nnc1-c1ccccc1OC	83.6%
COc1cc(/C=N/NC(=O)c2cc(C3CC3)[nH]n2)ccc1O	105%
COCCCNC(=S)N/N=C/c1ccc(O)cc1O	89.5%
Nc1c(O)cccc1C(=O)O	106%
NC(=O)N/N=C/c1c(Sc2nnnn2-c2ccccc2)nc2ccccn2c1=O	87.2%
COc1ccc2c(c1OC)C(=O)N(c1ccc(O)cc1)C2	95.8%
O=C1CCCC2=C1Sc1ccccc1N2	100%
CCSC1(SCC)N=C(N)C2(C#N)C(c3ccc(OC)c(OC)c3OC)C12C#N (configuration not stated)	90.3%
COc1cc(/C=N/NC(=O)c2nc(C)cc(C)n2)ccc1O	103%
Cc1nonc1C(=O)N/N=C/c1ccc(O)c(O)c1	109%
CC(=O)NCCc1c[nH]c2ccc(O)cc12	108%
COc1ccccc1N1CSC2=C(C#N)C(c3ccc(SC)cc3)CC(=O)N2C1 (configuration not stated)	104%

Compound	viability
COc1cc(/C=N/NS(=O)(=O)c2ccc(Br)cc2)ccc1O	103%
CC(=O)c1ccc2c(c1)C1C=CCC1C(C(=O)O)N2 (configuration not stated)	102%
Nc1cc(C(=O)O)c(N)c2c1C(=O)c1ccccc1C2=O	94.8%
C=CCSC1=NC(=O)/C(=C/c2cccs2)S1	96%
CN1CCC/C1=C/C=C1\SC(=S)NC1=O	108%
CCCC1=NN2C(=N)/C(=C\c3ccc(SCc4ccco4)o3)C(=O)N=C2S1	93.2%
N=C1/C(=C\c2ccc(SCc3ccco3)o2)C(=O)N=C2SC=NN12	102%
CSC1=NSC2=NC(=O)/C(=C\c3coc4ccccc4c3=O)C(=N)N12	90.3%
CN(C)c1ccc(NC(=O)CN2CCC(N3CCCCC3)CC2)cc1	106%
N#C/C(=C\c1coc2ccc(O)cc2c1=O)C(=O)Nc1nc2ccccc2s1	110%
O=c1c2cc(O)c(O)cc2oc2cc(O)c(C3OC(CO)C(O)C(O)C3O)c(O)c12 (configuration not stated)	99.3%
CCOc1cc(NC2CS(=O)(=O)CC2O)c(OCC)cc1NC(=O)c1ccccc1 (configuration not stated)	81.7%
CC1(C)CC(=O)C(C=Nc2ccc(O)cc2)=C(O)C1	95.6%
O=c1c2c3c(sc2n2c(=S)[nH]nc2n1-c1ccccc1)CCC3	88.7%
COc1ccc(-n2c(=O)c3c4c(sc3n3c(=S)[nH]nc23)CCC4)cc1	81.5%
COCCCn1c(=O)c2ccccc2n2c(=S)[nH]nc12	94.7%
OCc1ccccc1SSc1ccccc1CO	82.2%
O=C(O)CCNc1ccc(NCCC(=O)O)c2c1C(=O)c1ccccc1C2=O	87.2%
Oc1ccc(-c2nc3ccccn3c2NCc2ccco2)cc1	110%

Compound	viability
Oc1ccc2ccccc2c1C=Nc1ccc(N2CCOCC2)cc1	100%
Cc1ccc(-n2nnnc2C(Cl)(Cl)c2nnnn2-c2ccc(C)cc2)cc1	93.8%
c1ccc(-c2ccc3c(c2)NCCN3)cc1	109%
Oc1ccc(/C=N/NC(=S)Nc2cccnc2)cc1	109%
CCCCC1(C)OC(=O)C(=Cc2ccc(-c3ccc(Cl)c(C(=O)O)c3)o2)C(=O)O1 (configuration not stated)	97.5%
O=C(O)c1ccccc1NS(=O)(=O)c1cccc(-n2sc3ccccc3c2=O)c1	115%
O=c1c2ccccc2sn1-c1cc(S(=O)(=O)N2CCOCC2)ccc1N1CCCC1	89.4%
Nc1nc2ccc(S(=O)(=O)N3CCCCC3)cc2s1	82.8%
C[C@]12CC[C@@H]3c4cc(O)c(O)cc4CC[C@H]3[C@@H]1CC[C@@H]2O	86.2%
O=C(Nc1ccc(O)cc1)c1ccc(NC(=O)C2CCCO2)cc1 (configuration not stated)	113%
COc1cc([N+](=O)[O-])ccc1NC(=O)Oc1ccc(NC(C)=O)cc1	111%
O=C1CC(=O)N(Cc2ccco2)C(=O)N1	92.7%
COc1ccc(NCC(O)Cn2cnc3c2c(=O)n(C)c(=O)n3C)cc1 (configuration not stated)	87.5%
CCN(CC)c1ccc(NC(=O)COC(=O)c2ccc3ccccc3n2)cc1	107%
COc1cc(/C=c2\sc3n(c2=O)CCCN=3)ccc1O	113%
Cc1nn(CC(=O)Nc2ccc(N(C)C)cc2)c(C)c1[N+](=O)[O-]	90%
Cc1cc(=O)oc2c(N)c(O)ccc12	112%
Cc1cc(C)c2c(c1)NC(C(=O)O)C1CC=CC21 (configuration not stated)	101%
CCOc1cc(/C=N/Nc2ncnc(Cl)c2N)ccc1O	93.8%
